Experimental data taken from PubChem BioAssay (NCI).
This is part of a sample that, as a whole, favours compounds with a hit. Of some 83,000 tested, about 20% had one in any assay.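 Step 1: grow cells in 96-well plates. Step 2: add test compound at a single concentration. Step 3: incubate 48 h. Step 4: record percent growth.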 Unmarked numbers belong to inactive results. Active and inactive are the calls of the source. Rule for the calls: active = growth percent below 10; inactive = the rest.

Experiments:
Assay in all cases: NCI-60 one-dose screen, 48 h (100 = growth as untreated, 0 = no growth, -100 = all killed)
Conditions in all cases: 10 µM
[1] = test system: NCI-H23 lung
[2] = test system: NCI-H226 lung
[3] = test system: NCI-H322M lung
[4] = test system: HOP-62 NSCLC
[5] = test system: NCI-H460 lung
[6] = test system: HOP-92 NSCLC
[7] = test system: NCI-H522 lung
[8] = test system: A549/ATCC NSCLC
[9] = test system: 786-0 renal
[10] = test system: COLO 205 colon

With `c1ccc(COCC[P+](c2ccccc2)(c2ccccc2)c2ccccc2)cc1` the growth [1] was -10.1% (active), the growth [2] was 28.5% and the growth [3] was 10.4%. The growth [4] was 22.1%, the growth [5] was 3.37% (active) and the growth [6] was -29.9% (active). The growth [7] was -9.64% (active), the growth [8] was 8.47% (active) and the growth [9] was 16.9%. The growth [10] was -41.2% (active).
`C=CCN1C(=O)/C(=C\c2ccc3c(c2)CCC3)SC1=S` was tested, and the growth [1] was 90.3%, the growth [2] was 96.7% and the growth [3] was 106%. The growth [4] was 76.3%, the growth [5] was 107% and the growth [6] was 91.5%. The growth [7] was -22.1% (active), the growth [8] was 105% and the growth [9] was 104%. For the same molecule, the growth [10] was 109%.
For `CC(=O)/C(=C\c1ccc(Cl)cc1)c1ccccc1`, the growth [1] was 20.1%, the growth [2] was 8.66% (active) and the growth [3] was 49.1%. The growth [4] was 32%, the growth [5] was 6.31% (active) and the growth [6] was -0.736% (active). The growth [7] was -1.57% (active), the growth [8] was 17.1% and the growth [9] was 22.9%. The growth [10] was -40.5% (active).
Work on `COC(=O)CCCCCCCCC(C)c1ccc(C(C)=O)cc1` (stereo not given) yielded a growth [1] of 99.9%, a growth [2] of 104% and a growth [3] of 121%. It also gave a growth [4] of 100%, a growth [5] of 108% and a growth [6] of 113%. It also gave a growth [7] of 101%, a growth [8] of 105% and a growth [9] of 102%. For the same molecule, the growth [10] was 114%.
Work on `COc1ccc(-c2csc(NC(=O)CO[N+](=O)[O-])n2)cc1` yielded a growth [1] of 93.4%, a growth [2] of 102% and a growth [3] of 96.1%. The growth [4] was 101%, the growth [5] was 94.1% and the growth [6] was 118%. For the same molecule, the growth [7] was -39.7% (active), the growth [8] was 84.9% and the growth [9] was 113%. The growth [10] was 89.1%.
`COc1cc(CSc2nc3ccc(Cl)cc3c(=O)n2Cc2ccccc2)cc(OC)c1OC` showed a growth [1] of 25%, a growth [2] of 47.9% and a growth [3] of 47.5%. For the same molecule, the growth [4] was 37.7%, the growth [5] was 20.5% and the growth [6] was 71.3%. For the same molecule, the growth [7] was -0.0842% (active), the growth [8] was 42.2% and the growth [9] was 43.4%. For the same molecule, the growth [10] was -37.8% (active).
In the case of `Cc1cc(C#Cc2ccccc2)ccc1-n1c(/C=C/c2cc(O)ccc2O)nc2ccccc2c1=O`, the growth [1] is reported as -11.6% (active), the growth [2] is reported as -41% (active) and the growth [3] is reported as -19.5% (active). For the same molecule, the growth [4] was -33.1% (active), the growth [5] was -48.5% (active) and the growth [6] was -17.9% (active). For the same molecule, the growth [7] was -74.6% (active), the growth [8] was 8.93% (active) and the growth [9] was 17.4%. The growth [10] was -65.9% (active).
Work on `CC1=CC2OC34COC3CC(OC(=O)C(F)(F)F)C4(C)C2(C)CC1` (stereo not given) yielded a growth [1] of 110%, a growth [2] of 98.7% and a growth [3] of 96.1%. It also gave a growth [4] of 97.4%, a growth [5] of 104% and a growth [6] of 104%. The growth [7] was 103%, the growth [8] was 97.8% and the growth [9] was 101%. It also gave a growth [10] of 99.7%.
`O=c1oc2c3ccc4cnccc4c3[nH]c2c2ccccc12` gave a growth [1] of 65%, a growth [2] of 77.1% and a growth [3] of 78.6%. For the same molecule, the growth [4] was 70.8%, the growth [5] was 5.33% (active) and the growth [6] was 49.2%. The growth [7] was -11.5% (active), the growth [8] was 0.199% (active) and the growth [9] was 12.2%. For the same molecule, the growth [10] was -57.2% (active).
For `O=C(COCc1c(-c2ccccc2)no[n+]1[O-])Nc1nc(-c2ccc(Cl)cc2)cs1`, the growth [1] was 93.6%, the growth [2] was 90.4% and the growth [3] was 104%. For the same molecule, the growth [4] was 96.5%, the growth [5] was 106% and the growth [6] was 86.8%. It also gave a growth [7] of 81.1%, a growth [8] of 105% and a growth [9] of 120%. The growth [10] was 113%.
`COc1ccc(NC(=O)CCn2cnc3c(cc(-c4ccccc4)n3-c3ccccc3)c2=O)cc1` gave a growth [1] of 85.8%, a growth [2] of 88.8% and a growth [3] of 109%. The growth [4] was 11.2%, the growth [5] was 91.8% and the growth [6] was 69.1%. The growth [7] was 45.1%, the growth [8] was 85.8% and the growth [9] was 88.7%. For the same molecule, the growth [10] was 114%.
For `COc1ccc(CCc2nc3cc(-c4c(C)noc4C)ccc3n2CCN2CCOCC2)cc1`, the growth [1] was 49.5%, the growth [2] was 48.3% and the growth [3] was 75.8%. For the same molecule, the growth [4] was 40.2%, the growth [5] was 30.4% and the growth [6] was -7.34% (active). The growth [7] was 12%, the growth [8] was 26.4% and the growth [9] was 60.8%. For the same molecule, the growth [10] was 5.86% (active).
For `O=C(O)CCCN1C(=O)NC2(C1=O)c1ccccc1-c1ccccc12`, the growth [1] was 93.2%, the growth [2] was 91.1% and the growth [3] was 101%. The growth [4] was 102%, the growth [5] was 105% and the growth [6] was 88.5%. For the same molecule, the growth [7] was 80.4%, the growth [8] was 90.2% and the growth [9] was 95.2%. The growth [10] was 108%.
`CCc1ccc(-c2nnc(COc3ccc(-c4nc5ccc(C)cc5[nH]4)cc3OC)o2)cc1` was tested, and the growth [1] was 57.2%, the growth [2] was 48.6% and the growth [3] was 87.2%. It also gave a growth [4] of 32.6%, a growth [5] of 63.5% and a growth [6] of 74.1%. It also gave a growth [7] of 71.3%, a growth [8] of 61.6% and a growth [9] of 21%. The growth [10] was 84.7%.
